Sampled rows, rich in hits. Any-hit rate of the full collection: about 4%.
GDH-TPI counter-1 – inhibits GDH-TPI coupling enzymes, artifact for Mtb FBA screen; GDH-TPI coupled enzyme counterscreen, NADH absorbance; inhibition, % at 4.8 µM; 360,000 tested, 1.2% active; AID 588335; in the data active means inhibition above about 30%
RecA splice inh – inhibitors of M. tuberculosis RecA intein splicing. cell-free RecA intein splicing, fluorescence. inhibition, % (test concentration not listed). 290,000 tested, 0.75% active. AID 2221; in the data active means inhibition above about 30%
UGM FP inh – inhibitors of M. tuberculosis UDP-galactopyranose mutase; inhibition, % at 10 µM; purified UGM, fluorescence polarization probe displacement; AID 504406; 320,000 tested, 0.06% active; in the data active means inhibition above about 10%, passing the limit was not always enough
FBA Mtb inh – inhibits M. tuberculosis FBA enzyme; P9WQA3; purified M. tuberculosis FBA, fluorescence read-out; inhibition, % at 1 µM; 360,000 tested, 2.3% active; AID 588726
Target sequence (P9WQA3 whole entry, looked up): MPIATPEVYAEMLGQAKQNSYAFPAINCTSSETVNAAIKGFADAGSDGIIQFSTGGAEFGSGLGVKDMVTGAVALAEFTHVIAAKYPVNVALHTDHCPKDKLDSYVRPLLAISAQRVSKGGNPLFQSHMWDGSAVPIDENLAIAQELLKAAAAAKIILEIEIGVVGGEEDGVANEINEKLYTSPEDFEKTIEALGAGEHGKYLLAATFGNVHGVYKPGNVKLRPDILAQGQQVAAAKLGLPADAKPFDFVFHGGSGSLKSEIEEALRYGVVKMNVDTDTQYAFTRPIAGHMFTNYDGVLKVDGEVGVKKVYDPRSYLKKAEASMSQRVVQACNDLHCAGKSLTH
Rv3671c protease – inhibits the M. tuberculosis serine protease Rv3671c; inhibition, % at 5.96 µM; P9WHR9; 320,000 tested, 0.048% active; in the data active means inhibition above about 38%;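 further: extracellular domain of Rv3671c used as enzyme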
Mtb betalactam – beta-lactam sensitization of Mtb H37Rv; AID 434955; 330,000 tested, 0.27% active; inhibition, % at 25 µM; M. tuberculosis H37Rv growth with meropenem, percent inhibition; call rule not given here;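 further: growth measured after seven days incubation then overnight dye step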
Mtb FBA confirm – confirmation of M. tuberculosis fructose-bisphosphate aldolase inhibitors. shares compounds with FBA Mtb inh. purified M. tuberculosis FBA, fluorescence read-out. inhibition, % at 1 µM. 5,600 tested, 78% active. AID 651616
GDH-TPI counter-2 – GDH-TPI inhibition counter-screen for FBA inhibitors | shares compounds with FBA Mtb inh | GDH-TPI coupled enzyme counterscreen, fluorescence | inhibition, % at 1 µM | 5,600 tested, 81% active | AID 652141; in the data active means inhibition above about 10%
Large screens that a line does not name were inactive (follow-up assays come after a bar, where shown). Unless noted, no stated cut-off is given here; in the data, active means inhibition above about 27%; inactive means the rest.

O=C1CC/C=C\C[C@@H](CC(=O)N(CCO)Cc2ccccc2)C(=O)N[C@H](Cc2c[nH]c3ccccc23)CO1	none (no result: RecA splice inh)
Cc1cc(N2CC(C)OC(C)C2)n2cc(-c3ccccc3)nc2n1 (centres undefined)	FBA Mtb inh 62.9 | Mtb FBA confirm active | GDH-TPI counter-2 active
CC1=CC(c2ccccc2)n2nc(NC(=O)CCC(=O)O)nc2N1 (centres undefined)	FBA Mtb inh 80.9 | Mtb FBA confirm inactive | GDH-TPI counter-2 inactive
COc1ccccc1OCCNC(=O)C1CC(=O)N(c2cccc(SC)c2)C1 (centres undefined)	none (no result: UGM FP inh)
NC(=O)c1cccc(Nc2nc(C(N)COCc3ccccc3)cs2)n1 (centres undefined)	none (no result: RecA splice inh, UGM FP inh, Rv3671c protease, Mtb betalactam)
Cc1ccc(C(=O)NCC(c2ccc(F)cc2)N2CCOCC2)cc1 (centres undefined)	none
O=C(NCCN1CCOCC1)c1cc2ccccc2[nH]1	none
O=c1[nH]c(/C=C\c2ccccc2F)nc(O)c1[N+](=O)[O-]	none
N#C/C(=N\Nc1ccc(F)cc1)C(=O)C1CC1	FBA Mtb inh 36.8 | Mtb FBA confirm 63.3 | GDH-TPI counter-2 58.7
O=C(O)Cn1c(-c2ccccn2)nc2ccccc21	FBA Mtb inh 55.6 | Mtb FBA confirm inactive | GDH-TPI counter-2 inactive
COc1ccc2oc(C(=O)OC(C)C(=O)N3CCC(C)CC3)c(C)c2c1 (centres undefined)	FBA Mtb inh 44.1 (no result: RecA splice inh) | Mtb FBA confirm active | GDH-TPI counter-2 active
CCCn1c(=O)[nH]c(=O)c2c1nc(-c1ccc(OC(F)(F)C(F)C(F)(F)F)cc1)n2CCOC (centres undefined)	none
O=c1[nH]c2cc3c(cc2cc1CN(CCc1ccccc1)Cc1nnnn1CC1CCCO1)OCO3 (centres undefined)	FBA Mtb inh 30 (no result: RecA splice inh) | Mtb FBA confirm inactive | GDH-TPI counter-2 17
O=C(Nc1ccc(Cl)cn1)c1cc2c(s1)-c1ccccc1OC2	FBA Mtb inh 47 | Mtb FBA confirm inactive | GDH-TPI counter-2 20
COC(=O)c1ccccc1NC(=O)N1CCCC1	FBA Mtb inh 28 | Mtb FBA confirm 102 | GDH-TPI counter-2 83
Cc1ccccc1NC(=O)CNc1ccccc1C(=O)NCc1ccco1	FBA Mtb inh 48.1 | Mtb FBA confirm 166.2 | GDH-TPI counter-2 143.3
COCCNC(=O)c1ccc(-c2ccc(OC)cc2C)c2ccoc12	FBA Mtb inh 95 (no result: RecA splice inh, UGM FP inh, Rv3671c protease, Mtb betalactam) | Mtb FBA confirm 55 | GDH-TPI counter-2 44
CN(C)c1ncccc1-c1nc2ccccc2s1	FBA Mtb inh 30.3 | Mtb FBA confirm 30.6 | GDH-TPI counter-2 17.2
COc1ccc(Cn2c(N)c(S(=O)(=O)c3cccs3)c3nc4ccccc4nc32)cc1	FBA Mtb inh 48.6 | Mtb FBA confirm 115.3 | GDH-TPI counter-2 78.7
COCc1cc(=O)n2[nH]c(-c3ccco3)cc2n1	FBA Mtb inh 33.6 | Mtb FBA confirm inactive | GDH-TPI counter-2 inactive
COc1ccccc1-c1nc(C#N)c(N2CCN(c3ccccc3)CC2)o1	none
Cn1cc(Cc2ccc(C(=O)N3CCN(Cc4ccccc4)CC3)cn2)c2ccccc21	none (no result: RecA splice inh, UGM FP inh, Rv3671c protease, Mtb betalactam)
O=C(O)C1c2ccccc2C(=O)N(Cc2ccc(F)cc2)C1c1ccncc1 (centres undefined)	none
CCOc1ccc(-c2nnc(NC(=O)COc3ccccc3F)o2)cc1	none (no result: RecA splice inh, UGM FP inh, Rv3671c protease, Mtb betalactam)
COc1ccc(OC)c(/C=N/NC(=O)CCc2c(C)n[nH]c2C)c1	FBA Mtb inh 77.8 | Mtb FBA confirm 94.9 | GDH-TPI counter-2 88.8
CCCOc1ccc(-c2nc(C#N)c(N3CCc4ccccc4C3)o2)cc1	none
Cc1ccc(C(=O)N/N=C2/NC(=O)CC(C(=O)Nc3ccccc3)S2)cc1 (centres undefined)	none
CCO[C@@H]1c2c(ccc3ccc(=O)oc23)OC(C)(C)[C@@H]1O	FBA Mtb inh 56.9 (no result: RecA splice inh) | Mtb FBA confirm 55.9 | GDH-TPI counter-2 40.0
CCNC(=S)Nc1ccc2c(c1)c(=O)n(C)n2-c1cc(C)cc(C)c1	none (no result: RecA splice inh, UGM FP inh, Rv3671c protease, Mtb betalactam)
CN1CCC(N(C)S(=O)(=O)c2ccc(NC(=O)COc3cccc(C(F)(F)F)c3)cc2)CC1	none
COC(=O)C1=CN(c2cccc(Cl)c2)C=C(C(=O)OC)C1c1cccc(OC)c1	FBA Mtb inh 54.4 (no result: Rv3671c protease) | Mtb FBA confirm 110.8 | GDH-TPI counter-2 93.6
O=C(CCC1CCCN(C(=O)C2=CCCC2)C1)N1CCN(c2ccccn2)CC1 (centres undefined)	FBA Mtb inh 40.8 | Mtb FBA confirm inactive | GDH-TPI counter-2 inactive
COc1ccc(N2CCN(c3ccc4nnc(CCC(=O)Nc5ccc(C)cc5)n4n3)CC2)cc1	none
CCOc1cc(NC(=O)c2ccccn2)c(OCC)cc1NC(=O)c1ccccc1	none
